A selection: hits, their analogues and other compounds. The true share with any hit is near 1.6%.
B2AR ag = agonists of human beta-2 adrenergic receptor inducing internalization. P07550. Am2.2-beta2AR cells, FAP receptor internalization, flow cytometry. response, % (concentration not given with the values). hit rate 0.43% among 340,000. AID 504454;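 active = response above a set limit, near 3 SD of response in nonfluorescent compounds, cut at about 42% in these data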
Target sequence (P07550 whole entry, looked up): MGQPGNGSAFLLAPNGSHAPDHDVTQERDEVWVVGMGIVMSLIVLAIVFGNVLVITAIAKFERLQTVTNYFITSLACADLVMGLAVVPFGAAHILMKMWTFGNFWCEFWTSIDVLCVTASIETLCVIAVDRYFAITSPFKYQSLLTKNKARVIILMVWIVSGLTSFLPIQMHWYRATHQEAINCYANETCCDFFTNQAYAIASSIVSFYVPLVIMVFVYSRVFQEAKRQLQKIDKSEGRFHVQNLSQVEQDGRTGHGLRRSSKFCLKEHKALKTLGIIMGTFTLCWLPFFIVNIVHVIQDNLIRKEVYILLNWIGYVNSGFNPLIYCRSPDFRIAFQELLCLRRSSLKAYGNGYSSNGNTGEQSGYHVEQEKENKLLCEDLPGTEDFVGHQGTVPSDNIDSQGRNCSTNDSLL
DYRK1A inh = inhibitors of rat Dyrk1A kinase; Q63470; ADP-Glo luminescence, NFATc1 peptide; inhibition, % at 12.5 µM; hit rate 0.43% among 310,000; in the data active = inhibition above about 50%
dFosB act = mouse delta FosB homodimer activation | P13346 | hit rate 0.99% among 340,000 | purified delta FosB, TAMRA-CDK5 oligo fluorescence polarization; percent of positive-control signal above neutral wells | activation, % at 25 µM;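 active = mean activation above about 17%, with every replicate also reaching it, limit read from the data, passing the limit was not always enough; inconclusive = only one of the two conditions met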
Bfl-1 A1 inh = inhibitors of the anti-apoptotic protein A1, read as caspase activation; MEF A1-2A-BIM cells, Caspase-Glo 3/7 luminescence, 3 h; percent of clofoctol response, vehicle zero; caspase activation, % (concentration not given with the values); hit rate 0.066% among 330,000;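 active = over half of replicate activation scores above 10%, or exactly half above 10 with the replicate mean above 10; inconclusive = replicate mean below 10 yet half the replicates above 10; inactive = over half of replicates below 10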
Dyrk1A artifact = interferes with ADP-Glo luciferase readout without Dyrk1A; shares compounds with DYRK1A inh; ADP-Glo luciferase artifact assay, no Dyrk1A, luminescence; AC50, µM (doses to about 12 µM); 1,300 tested, under 10 active; AID 588348;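 active = fitted half-maximal dose AC50 no more than ten times the top valid tested dose, with luminescence dropping as dose rises; inconclusive = poor fit, or flat fit with 30 to 70% inhibition; inactive = the rest, signal increases included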
Hits are given with their value.

Results for Cc1c(NS(=O)(=O)c2cccc(C(=O)NCc3cccc(Cl)c3)c2)c(=O)n(-c2ccccc2)n1C ?
B2AR ag: inactive; DYRK1A inh: inactive; dFosB act: inactive

How did CN(C)S(=O)(=O)c1cccc(NC(=O)CCCc2nc3ccccc3c(=O)[nH]2)c1 do in these assays?
B2AR ag: inactive; DYRK1A inh: inactive; dFosB act: inactive; Bfl-1 A1 inh: inactive

Results for NC1=NC(=O)/C(=C\c2ccc(-c3ccc(Cl)cc3)o2)S1 ?
B2AR ag: inactive; DYRK1A inh: 58; dFosB act: inactive; Bfl-1 A1 inh: inactive; Dyrk1A artifact: inactive

Results for COCCNC(=O)c1cc2cc3ccc(OC)cc3nc2o1 ?
B2AR ag: inactive; DYRK1A inh: 58.2; dFosB act: inactive; Bfl-1 A1 inh: inactive; Dyrk1A artifact: inactive

Results for CCC(=O)Oc1ccc2c(c1)O/C(=C\c1ccco1)C2=O ?
B2AR ag: inactive; DYRK1A inh: inactive; dFosB act: inactive; Bfl-1 A1 inh: inactive

How did COc1ccc(-c2nn(-c3ccccc3)cc2/C=C/C(=O)OCC(=O)Nc2cccc(C#N)c2)cc1 do in these assays?
B2AR ag: inactive; DYRK1A inh: inactive; dFosB act: inactive; Bfl-1 A1 inh: inactive

Results for CCN(CC)CCCNC(=O)c1cc2c(=O)n(C)c3ccccc3c2n1C ?
B2AR ag: inactive; DYRK1A inh: 57; dFosB act: inactive; Bfl-1 A1 inh: inactive; Dyrk1A artifact: inactive

Results for COC(=O)C1=C(C)N(CCCC(=O)O)C(=O)NC1c1ccc(Cl)cc1 (stereo not drawn) ?
B2AR ag: inactive; DYRK1A inh: 56; dFosB act: inactive; Bfl-1 A1 inh: inactive; Dyrk1A artifact: inactive

How did CCc1cc(C(=O)N2CCN(S(=O)(=O)c3ccc(Cl)cc3)CC2)sc1C do in these assays?
B2AR ag: inactive; dFosB act: inactive; Bfl-1 A1 inh: inactive

Results for COc1ccc2cc(C(=O)N3CCN(c4ccccc4OC)CC3)[nH]c2c1 ?
B2AR ag: inactive; DYRK1A inh: inactive; dFosB act: inactive; Bfl-1 A1 inh: inactive

How did Cc1ccc(C)c(NC(=O)CC2Oc3ccccc3NC2=O)c1 (stereo not drawn) do in these assays?
B2AR ag: inactive; DYRK1A inh: inactive; dFosB act: inactive; Bfl-1 A1 inh: inactive

How did CCCOc1ccc(-c2c(C(=O)N/N=C/c3ccc(C)cc3)nnn2-c2nonc2N)cc1 do in these assays?
B2AR ag: inactive; Bfl-1 A1 inh: inactive

Results for Nc1ccc(-c2ccc(C(=O)O)s2)cn1 ?
B2AR ag: inactive; DYRK1A inh: 71; dFosB act: inactive; Bfl-1 A1 inh: inactive; Dyrk1A artifact: inactive

How did CCC1COCCS(=O)(=O)N1Cc1ccccc1 (stereo not drawn) do in these assays?
B2AR ag: inactive; DYRK1A inh: 55; dFosB act: inactive; Bfl-1 A1 inh: inactive; Dyrk1A artifact: inactive

How did CCN(CC)CCNC(=O)c1cc2c(=O)n(C)c3ccccc3c2n1C do in these assays?
B2AR ag: inactive; DYRK1A inh: 58; dFosB act: inactive; Bfl-1 A1 inh: inactive; Dyrk1A artifact: inactive

How did Cc1cc(C)c(CN2CCN(C(=O)Cn3ccc(N)nc3=O)CC2)c(C)c1 do in these assays?
B2AR ag: inactive; DYRK1A inh: 50.1; dFosB act: inactive; Bfl-1 A1 inh: inactive; Dyrk1A artifact: inactive

Results for CC1(C)N=C(N)N=C(N)N1c1ccc(Oc2ccc(Cl)cc2)c(Cl)c1 ?
B2AR ag: inactive; DYRK1A inh: inactive; dFosB act: inactive; Bfl-1 A1 inh: inactive

How did Cc1cc(C(C)(C)CC(C)(C)C)ccc1OCCOCC[N+](C)(C)Cc1ccccc1 do in these assays?
B2AR ag: inactive; DYRK1A inh: inactive; dFosB act: inactive; Bfl-1 A1 inh: inactive

Results for C#CCn1cc(/C=N/NC(=O)COc2cccc3cccnc23)c2ccccc21 ?
B2AR ag: inactive; DYRK1A inh: inactive; dFosB act: inactive; Bfl-1 A1 inh: inactive

What do the screens show for `COc1ccc(OC)c(N=c2oc3cc(O)ccc3cc2C(N)=O)c1`?
B2AR ag: inactive; DYRK1A inh: 81.0; dFosB act: inactive; Bfl-1 A1 inh: inactive; Dyrk1A artifact: inactive

How did Cc1ccc(NS(=O)(=O)c2cccc(C(=O)NCC3CCCO3)c2)cc1 (stereo not drawn) do in these assays?
B2AR ag: inactive; DYRK1A inh: inactive; dFosB act: inactive; Bfl-1 A1 inh: inactive

How did CC(C)c1ccc(NC(=O)CN2CCN(C(=O)C3CCCO3)CC2)cc1 (stereo not drawn) do in these assays?
B2AR ag: inactive; dFosB act: inactive; Bfl-1 A1 inh: inactive

What do the screens show for `Oc1ccccc1/C=N/n1c(COc2ccccc2)n[nH]c1=S`?
B2AR ag: inactive; DYRK1A inh: inactive; dFosB act: inactive; Bfl-1 A1 inh: inactive

How did Oc1cc(-c2ccncc2)cc2cccnc12 do in these assays?
B2AR ag: inactive; DYRK1A inh: 76; dFosB act: inactive; Bfl-1 A1 inh: inactive; Dyrk1A artifact: inactive

What do the screens show for `CCc1ccc2nc(NC(=O)C3CSC4(C)CCC(=O)N34)sc2c1` (stereo not drawn)?
B2AR ag: inactive; DYRK1A inh: 61; dFosB act: inactive; Bfl-1 A1 inh: inactive; Dyrk1A artifact: inactive

How did COc1cc(/C=C2\Oc3cc(O)ccc3C2=O)ccc1O do in these assays?
B2AR ag: inactive; DYRK1A inh: 93; dFosB act: inactive; Bfl-1 A1 inh: inactive; Dyrk1A artifact: inactive

How did COc1cc2nc(N(CCCN(C)C)C(=O)c3ccc(S(=O)(=O)N4CCc5ccccc5C4)cc3)sc2cc1OC do in these assays?
B2AR ag: inactive; DYRK1A inh: inactive; dFosB act: inactive; Bfl-1 A1 inh: inactive

How did O=C1NC(=S)S/C1=C/c1ccc(OC(=O)c2ccco2)cc1 do in these assays?
B2AR ag: inactive; DYRK1A inh: 71; dFosB act: inactive; Bfl-1 A1 inh: inactive; Dyrk1A artifact: inactive

How did Cn1c(C(=O)NC2CC2)cc2c(=O)n(C)c3ccccc3c21 do in these assays?
B2AR ag: inactive; DYRK1A inh: 54; dFosB act: inactive; Bfl-1 A1 inh: inactive; Dyrk1A artifact: inactive

What do the screens show for `CC(=O)Nc1ccc(NC(=O)C(C)OC(=O)CCSc2ccccc2Cl)cc1` (stereo not drawn)?
B2AR ag: inactive; DYRK1A inh: inactive; dFosB act: inactive; Bfl-1 A1 inh: inactive

What do the screens show for `C/C(=N\NC(=O)c1nnn(-c2nonc2N)c1-c1ccc2c(c1)OCO2)c1ccc(F)cc1`?
B2AR ag: inactive; DYRK1A inh: inactive; dFosB act: inactive; Bfl-1 A1 inh: inactive

What do the screens show for `O=C1/C(=C/c2cccc([N+](=O)[O-])c2)Oc2cc(O)ccc21`?
B2AR ag: inactive; DYRK1A inh: inactive; dFosB act: inactive; Bfl-1 A1 inh: inactive

Results for CCOC(=O)C1=C(C)OC(N)=C(C#N)C1c1cc2c(cc1Br)OCO2 (stereo not drawn) ?
B2AR ag: inactive; DYRK1A inh: 54; dFosB act: inactive; Bfl-1 A1 inh: inactive; Dyrk1A artifact: inactive

How did Cc1cc(Nc2ccccc2)nc2cc(O)ccc12 do in these assays?
B2AR ag: inactive; DYRK1A inh: 74; dFosB act: inactive; Bfl-1 A1 inh: inactive; Dyrk1A artifact: inactive

What do the screens show for `C/C(=N/NC(=O)c1ccc(Br)s1)c1cccnc1`?
B2AR ag: inactive; DYRK1A inh: 51; dFosB act: inactive; Bfl-1 A1 inh: inactive; Dyrk1A artifact: inactive

Results for CC(C)n1ncc2c(C(=O)NCc3cccnc3)cc(C3CC3)nc21 ?
B2AR ag: inactive; DYRK1A inh: inactive; dFosB act: inactive

What do the screens show for `COc1cccc(-c2ccc(NC(=O)C3CCCN(Cc4cnc(N(C)C)s4)C3)cc2)c1` (stereo not drawn)?
B2AR ag: inactive; DYRK1A inh: inactive; dFosB act: inactive; Bfl-1 A1 inh: inactive
